Laboratory results published in PubChem BioAssay (NCATS).
Results filed as inconclusive are left out. Active and inactive are the calls of the source. Unless noted, calls follow the shape of the full dose curve.

How the values were obtained:
[1] = qHTS for Inhibitors of the Functional Ribonucleoprotein Complex (vRNP) of Lassa (LASV) Arenavirus: LASV Primary Screen - GLuc reporter signal (AID 1347082; calls by dose curve; tested in HEK293 reporter line; also: nearly all actives have a fitted effect of over 60% in size; as to activity change, negative = inhibition: series mostly up to about 57 µM)
[2] = qHTS for Inhibitors of the Functional Ribonucleoprotein Complex (vRNP) of Lassa (LASV) Arenavirus: Viability assay - alamar blue signal for LASV Primary Screen (AID 1347083; calls by dose curve; tested in HEK293 reporter line; also: nearly all actives have a fitted effect of over 80% in size; as to activity change, negative = reduced viability: series mostly up to about 57 µM)
[3] = qHTS for Inhibitors of the Functional Ribonucleoprotein Complex (vRNP) of Lymphocytic Choriomeningitis Arenaviruses (LCMV): Viability assay - alamar blue signal for LCMV Primary Screen (AID 1347085; calls by dose curve; tested in HEK293 reporter line; also: nearly all actives have a fitted effect of over 80% in size; as to activity change, negative = lower viability: series mostly up to about 57 µM)
[4] = target: Nucleoprotein (Lymphocytic choriomeningitis virus (strain Armstrong)) (UniProt P09992); assay: qHTS for Inhibitors of the Functional Ribonucleoprotein Complex (vRNP) of Lymphocytic Choriomeningitis Arenaviruses (LCMV): LCMV Primary Screen - GLuc reporter signal (AID 1347086); also: nearly all actives have a fitted effect of over 70% in size; as to activity change, negative = inhibition: series mostly up to about 57 µM
Sequence of Nucleoprotein (Lymphocytic choriomeningitis virus (strain Armstrong)) (P09992 whole entry, looked up): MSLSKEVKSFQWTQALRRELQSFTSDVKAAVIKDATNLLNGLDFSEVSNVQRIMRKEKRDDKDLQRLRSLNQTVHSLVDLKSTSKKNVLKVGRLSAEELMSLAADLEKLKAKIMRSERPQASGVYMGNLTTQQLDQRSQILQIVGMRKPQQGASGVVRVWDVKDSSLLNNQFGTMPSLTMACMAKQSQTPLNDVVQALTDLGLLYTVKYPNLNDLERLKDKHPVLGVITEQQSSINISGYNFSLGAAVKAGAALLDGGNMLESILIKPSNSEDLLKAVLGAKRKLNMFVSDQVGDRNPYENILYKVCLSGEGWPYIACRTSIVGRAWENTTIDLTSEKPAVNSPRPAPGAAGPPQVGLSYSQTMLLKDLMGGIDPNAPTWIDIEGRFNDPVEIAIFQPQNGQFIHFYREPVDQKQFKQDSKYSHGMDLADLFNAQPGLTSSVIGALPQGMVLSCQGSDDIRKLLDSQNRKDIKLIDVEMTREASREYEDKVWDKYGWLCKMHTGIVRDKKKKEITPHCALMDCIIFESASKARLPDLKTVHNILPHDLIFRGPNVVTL
% is scaled to controls: 0 for no effect and ±100 for the full control effect; potency is read from the fitted curve at half-maximal effect.

CCCCCCC1CCC(=O)O1 (stereo not drawn)
inactive: Potency [1] | Potency [2] | Potency [3]

CCCCCC(=O)N[C@@H](c1ccccc1)[C@@H](O)C(=O)O[C@H]1C[C@@]2(O)[C@@H](OC(=O)c3ccccc3)C3[C@](C)(C(=O)[C@H](O)C(=C1C)C2(C)C)[C@@H](OC1OCC(O)C(O)C1O)C[C@H]1OC[C@@]31OC(C)=O (stereo partly drawn)
inactive: Potency [1] | Potency [2]

CC(=O)[C@]1(O)Cc2c(O)c3c(c(O)c2[C@@H](O[C@H]2C[C@H](N)[C@@H](O)[C@H](C)O2)C1)C(=O)c1ccccc1C3=O
active: Potency [1] 10.9 µM | Potency [2] 0.769 µM | Potency [3] 0.611 µM

CN(C)CCCc1cc(C(=O)Nc2ccc(-c3ccncc3)cc2)ccc1O
inactive: Potency [1] | Potency [2] | Potency [3]

COc1cc(/C=C/C(=O)c2ccc(O)cc2O)ccc1O
inactive: Potency [1] | Potency [2]

O=C(O)CCNc1cc(N2CCc3ccccc3CC2)nc(-c2ccccn2)n1
inactive: Potency [1] | Potency [2]

Nc1ccn([C@@H]2O[C@H](CO)[C@H](O)C2(F)F)c(=O)n1
inactive: Potency [1]
active: Potency [2] 0.968 µM | Potency [3] 0.968 µM

O=c1ccn([C@@H]2O[C@H](COP(=O)(O)O)[C@@H](O)[C@H]2O)c(=O)[nH]1
inactive: Potency [1] | Potency [2]

C=C1[C@H](n2cnc3c(=O)[nH]c(N)nc32)C[C@H](O)[C@H]1CO
inactive: Potency [1] | Potency [2] | Potency [3] | Potency [4]

COc1cccc(-c2ccc(NC(=O)C3=C(C(=O)O)CCC3)c(F)c2)c1
inactive: Potency [1] | Potency [2] | Potency [3]

CNC(=O)Nc1ccc(Cl)c(Cl)c1
inactive: Potency [1] | Potency [2]

CC1(C)[C@H](O[C@H]2O[C@H](C(=O)O)[C@@H](O)[C@H](O)[C@H]2O[C@@H]2O[C@H](C(=O)O)[C@@H](O)[C@H](O)[C@H]2O)CC[C@@]2(C)[C@H]1CC[C@]1(C)[C@H]2C(=O)C=C2[C@H]3C[C@@](C)(C(=O)O)CC[C@]3(C)CC[C@]21C
inactive: Potency [1] | Potency [2] | Potency [3] | Potency [4]

CC(C)(O)[C@@H]1Cc2c(ccc3ccc(=O)oc23)O1
inactive: Potency [1] | Potency [2] | Potency [3] | Potency [4]

c1ccc(CN(Cc2ccccc2)Cc2ccccc2)cc1
inactive: Potency [1] | Potency [2] | Potency [3] | Potency [4]

O=c1cc(CCc2ccccc2)oc2cccc(O)c12
inactive: Potency [1] | Potency [2] | Potency [3] | Potency [4]

C[C@@]12CCC3[C@@](CCC4[C@@]3(C)CCC[C@@]4(C)C(=O)O)(CC1=O)C2 (stereo partly drawn)
inactive: Potency [1] | Potency [2] | Potency [3] | Potency [4]

COc1ccc([C@@]23Oc4cc(OC)cc(OC)c4[C@]2(O)[C@H](O)[C@H](C(=O)N(C)C)[C@H]3c2ccccc2)cc1
inactive: Potency [1] | Potency [2] | Potency [3] | Potency [4]

COC1=C(OC)[C@]23CCc4ccc(OC)c(OC)c4[C@]2(CCN3C)CC1=O
inactive: Potency [1] | Potency [2] | Potency [3] | Potency [4]

CCCC1CCOC(C)S1 (stereo not drawn)
inactive: Potency [1] | Potency [2] | Potency [3] | Potency [4]

C[C@@H]1OC(O[C@H]2[C@H](Oc3cc(O)c4c(=O)c(O)c(-c5ccc(O)cc5)oc4c3)O[C@H](CO)[C@@H](O)[C@@H]2O)[C@H](O)[C@H](O)[C@H]1O (stereo partly drawn)
inactive: Potency [1] | Potency [2] | Potency [3] | Potency [4]

C/C=C1/C[C@@H](C)[C@@](C)(O)C(=O)OCC2=CCN3CC[C@@H](OC1=O)[C@@H]23
inactive: Potency [1] | Potency [2] | Potency [3] | Potency [4]

FC(F)c1nc2ccccc2n1-c1nc(N2CCOCC2)nc(N2CCOCC2)n1
active: Potency [1] 8.63 µM | Potency [2] 3.06 µM | Potency [3] 13.7 µM | Potency [4] 19.3 µM

COC(=O)c1cc2c([nH]c3ccccc32)c(C)n1
inactive: Potency [1] | Potency [2] | Potency [3] | Potency [4]

c1ccc2nc(-c3ccc4c(c3)OCO4)ccc2c1
inactive: Potency [1] | Potency [2] | Potency [3] | Potency [4]

C=CC(C)(CCC=C(C)C)OC(=O)CC(C)C (stereo not drawn)
inactive: Potency [1] | Potency [2] | Potency [3] | Potency [4]

CCCCCCCCCC=O
inactive: Potency [1] | Potency [2] | Potency [3] | Potency [4]

C/C=C(\C)C(=O)O[C@H](c1cc2ccc(=O)oc2cc1OC)[C@@H](O)C(C)(C)O
inactive: Potency [1] | Potency [2] | Potency [3] | Potency [4]

CCOC(=O)c1ccccc1
inactive: Potency [1] | Potency [2] | Potency [3] | Potency [4]

CC1=CC(=O)/C(=C(/C)O)C(=O)O1
inactive: Potency [1] | Potency [2] | Potency [3] | Potency [4]

O=P(O)(O)OC[C@H]1O[C@](O)(COP(=O)(O)O)[C@@H](O)[C@@H]1O
inactive: Potency [1] | Potency [2] | Potency [3] | Potency [4]

CC(=O)OC[C@@]12C(=O)[C@@H](O)[C@@H](C)[C@]3(C[C@@H](c4ccoc4)O[C@@H]3OC(C)=O)[C@H]1CCC[C@]21CO1
inactive: Potency [1] | Potency [2] | Potency [3] | Potency [4]

COC(=O)Cc1ccccc1
inactive: Potency [1] | Potency [2] | Potency [3] | Potency [4]

O=C(O)Cc1ccc(O)cc1
inactive: Potency [1] | Potency [2] | Potency [3] | Potency [4]

CCC(C)C(=O)OCCc1ccccc1 (stereo not drawn)
inactive: Potency [1] | Potency [2] | Potency [3] | Potency [4]

CC1=CC(=O)CCC1
inactive: Potency [1] | Potency [2] | Potency [3] | Potency [4]

COc1ccc(C=CC(=O)Nc2ccccc2C(=O)O)cc1OC
inactive: Potency [1] | Potency [2] | Potency [3] | Potency [4]

CCCCC[C@H](O)/C=C/[C@H]1OC(=O)C[C@H](O)[C@@H]1C/C=C\CCCC(=O)O
inactive: activity change, negative = inhibition [1] 4.7% [at 5.82 µM] | activity change, negative = reduced viability [2] 8.43% [at 5.82 µM] | activity change, negative = lower viability [3] 3.55% [at 5.82 µM] | activity change, negative = inhibition [4] 3.12% [at 5.82 µM]

C[C@@H]1O[C@@H](O[C@H]2CC[C@@H](O[C@H]3[C@H](O)C[C@H](c4ccc5c(c4O)C(=O)C4=C(C5=O)[C@@]5(O)C(=O)C[C@](C)(O[C@H]6CC[C@H](O[C@H]7C=CC(=O)[C@H](C)O7)[C@H](C)O6)C[C@@]5(O)C=C4)O[C@@H]3C)O[C@H]2C)C=CC1=O
inactive: Potency [1] | Potency [2] | Potency [3] | Potency [4]

CC(C)CCCCCCCCCCCCC(=O)NCC(=O)NC1C(O)C(O)C(Nc2ncnc3nc[nH]c23)OC1C(O)CO (stereo not drawn)
inactive: Potency [1] | Potency [2] | Potency [3] | Potency [4]

O=C1c2ccccc2C(=O)c2c(O)c(O)cc(O)c21
inactive: Potency [1] | Potency [2] | Potency [3] | Potency [4]

C/C(=C\CNc1ncnc2c1ncn2[C@@H]1O[C@H](CO)[C@@H](O)[C@H]1O)CO
inactive: Potency [1] | Potency [2] | Potency [3] | Potency [4]

CCCCCCCCCCCCCCCC(=O)OC(CO)CO
inactive: Potency [1] | Potency [2] | Potency [3] | Potency [4]

CCCCCCCCCCCCCCCC(=O)NCCc1c[nH]c2ccccc12
inactive: Potency [1] | Potency [2] | Potency [3] | Potency [4]

CN1CCCC1
inactive: Potency [1] | Potency [2] | Potency [3] | Potency [4]

CCCCCCC(=O)OCC
inactive: Potency [1] | Potency [2] | Potency [3] | Potency [4]

COC(=O)C=CC(=O)OC
active: Potency [1] 6.11 µM | Potency [2] 4.85 µM | Potency [3] 3.06 µM | Potency [4] 4.85 µM

COc1ccc(C(=O)/C=C/c2ccc(O)cc2)c(O)c1C/C=C(\C)CCC=C(C)C
inactive: Potency [1] | Potency [2] | Potency [3] | Potency [4]
